# From PubChem
# Pf Dd2 growth: blocks in vitro growth of P. falciparum Dd2. Potency, µM (titrated, usually from 28.9 µM), without a hit: at the top dose activity, negative = inhibition, most hits filed as inhibitors. 120,000 compounds, 4.3% hits. P. falciparum Dd2 growth, SYBR Green, 72 h; active = well fitted inhibition curve with a large enough effect;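 also: plate controls were DMSO vehicle for no effect and reference drug for full effect; nearly all actives have a fitted effect of over 65% in size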
#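 Infected erythrocytes (Dd2, 0.3% parasitemia, 2.5% hematocrit final) are added to compound in RPMI-1640/Albumax II medium, grown 72 h at 37C in low oxygen, then lysed with saponin/Triton-X containing SYBR Green and read by fluorescence.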
# Numbers without * were called inactive; i = inactive; [ ] = another dose, or the depositor's remark. The sample as a whole holds a higher share of hits than the screen did. Potency is read from the fitted curve at half-maximal effect.
SMILES,Pf Dd2 growth
CC(C)C[C@@H]1N[C@H](C(=O)NCc2ccccc2)Cc2c[nH]c3cccc1c23,i
COCCN1C(=O)c2ccccc2C(C(=O)NCCCc2ccccc2)C12CCCC2 (configuration not stated),11.2µM*
O=C1Nc2ccccc2OCC12CCN(Cc1cccnc1)CC2,i
COc1cccc(NC(=O)N2CCCC3(C2)Nc2cccnc2NC3=NC2CCCC2)c1 (configuration not stated),-1.3%[5.79 µM]
CCOc1ccc(C2CC(=O)c3c([nH]c(C(=O)OC4CCC(C)CC4)c3C)C2)cc1 (configuration not stated),-8.2%
CCCNC(=O)N1CCCCC1c1noc(COc2ccc(C)cc2)n1 (configuration not stated),-19.2%
CCN(CC)C(=O)[C@@H]1CCC[C@@H](NCc2ccc(OC)cc2)CN(C)C(=O)C1,6.8%[44.1 µM]
Cc1sc2c(c1C)c(=O)n(-c1ccc(Cl)cc1)c(=O)n2Cc1cc(=O)n2ccccc2n1,i
O=C(COc1ccccc1)NCCC1CCN(C(=O)Nc2ccccc2)CC1,11.2µM*
Cc1ccc(-c2ccc3nnc(CNC(=O)c4ccc(F)c(F)c4)n3n2)cc1,-15.6%
CNC(=O)N1CCC(C2CCN(C(=O)c3cnccc3C)C2)CC1 (configuration not stated),8.5%
O=C([C@@H]1C[C@H](F)CN1C(=O)Nc1cccc(Br)c1)N1CCCCC1,i
CCCNC(=O)N1CCCC(c2nc(-c3cccnc3)no2)CCNC(=O)CC1 (configuration not stated),9.7%
Cn1nc(C2CCNC2)c2c(C(=O)NCc3ccc(F)cc3)cc(C3CC3)nc21 (configuration not stated),-23.2%
CCn1ncc(N2CCCC(CC(=O)NCc3ccc(C)c(C)c3)C2)cc1=O (configuration not stated),i
COCC(=O)N1CCC(O)(c2ccccc2)[C@H](N2CCCC2)C1 (some centres not stated),16.8%[5.79 µM]
CC(C)CCN1C(=O)CC[C@]2(C(=O)N3CCN(c4ccc(F)cc4)CC3)CCCC[C@@H]12,10µM*
COc1cc(-c2ccnc(-c3nnc(C)n3Cc3ccncc3)c2)ccn1,-16.7%[44.1 µM]
COc1ccc(CN2COc3ccc4c(C)cc(=O)oc4c3C2)cc1,10µM*
COC[C@H]1C[C@@H](NS(=O)(=O)CC(C)C)[C@H](O)[C@@H]1O,13.6%[44.1 µM]
Cc1nc2n(c1C(=O)NCCOc1ccccc1)CCC(Nc1ccc(F)cc1)C2 (configuration not stated),i
Cc1ccc(C#N)c(N2CCCC(c3n[nH]c(=O)n3-c3ccccc3)C2)n1 (configuration not stated),-12.5%
CCc1cccc(NC(=O)Cn2c(N(C)Cc3ccccc3)nc(C)cc2=O)c1,i
COc1cccc(CN2Cc3cc(NC(=O)c4cccs4)ccc3OCC2=O)c1,i
Cn1cc(CC(=O)N2CCCc3ncc(C(=O)Nc4cccc(C(F)(F)F)c4)cc32)c2ccccc21,i
SMILES,Pf Dd2 growth
COC(=O)c1c(NC(=O)c2ccc(C(C)(C)C)cc2)sc2c1CCC(C)C2 (configuration not stated),29.7%
CN(C)C(=O)c1n[nH]c2c1CN(C(=O)CCc1ccccc1)CC2,-21.8%
O=C(CCn1cnc2ccccc2c1=O)N1CCCC(Nc2ccccc2)C1 (configuration not stated),1.9%
Cc1cc(CN(C)C(=O)[C@H]2C[C@@H](C(=O)O)N(C)[C@H]2c2cccc(F)c2F)on1,9.3%
CN(C)CCN(C)CC[C@H]1CN(C(=O)Cc2ccccc2)CC[C@H]1CC(=O)O,-0.1%[44.1 µM]
CC(C)(C)OC(=O)N1CCC(c2c(C(=O)NCc3ccc4c(c3)OCO4)cnn2-c2ccc(F)cc2F)CC1,7.94µM*
CCC(=O)NCCc1sc2nc(-c3ccc(OC)cc3)nn2c1C,-6.4%
O=C(O)c1ccc2c(c1)CC(=O)N2Cc1ccc(F)cc1,i
CCNC(=O)N[C@H]1[C@H](O)[C@@H](N(CC)CC)[C@@H]2OC[C@H]1O2,13.7%[44.1 µM]
COc1ncccc1-c1cnc2[nH]cc(CC(=O)Nc3ccncc3)c2c1,i
CCCCNc1nc2ccccc2c2nc(-c3ccccc3)nn12,3.16µM*
CCO[C@H]1CN(C(=O)c2ccc(Oc3ccccc3)o2)C[C@@H]1O,i
COc1ccc(-c2nnc(SCC(=O)NCc3ccccc3)nc2-c2ccc(OC)c(OC)c2)cc1OC,8.91µM*
O=C(c1ccc2ccccc2n1)N1CCC(N2CC3CC(C2)[C@H]2CCCC(=O)N2C3)CC1 (some centres not stated),-4.4%
CS(=O)(=O)CCN1C[C@@H](C(=O)O)[C@H](c2cccnc2)C1,-5.8%
CCC(=O)N1CCc2cc(Br)cc(S(=O)(=O)N3CCCC(C(=O)Nc4ccc(CC)cc4)C3)c21 (configuration not stated),i
CCOC(=O)c1cc(-c2ccccc2)n(-c2cccc(C(=O)Nc3cccc(C)c3)c2)c1C,11.2µM*
COc1ccc(-c2cn3c(n2)sc2cc(C(=O)Nc4cccc(SC)c4)ccc23)cc1,i
COCC(=O)N(C1CCOCC1)C1CCN(C(=O)Cc2cccc(OC)c2)CC1,13.7%
COCCn1ncc(N2CCC(NC(=O)COc3ccc(F)cc3)CC2)cc1=O,i
Cc1ccccc1Cn1c(=O)n(Cc2ccco2)c(=O)c2oc3ccccc3c21,8.8%
